Experimental data as given in PubChem BioAssay (EPA / NIEHS).
Several values for one entry are separate records, joined by “and”; a condition that tells them apart may be missing. Identical values can stand only once. Records with an inconclusive call do not appear. Some compounds were tested as several samples or in several runs, with calls that do not always agree. Activity calls are given as the source filed them. The calls were made as follows, unless noted: active = hit-call score of the fitted dose curve at least 0.9, where 1 is the maximum; inconclusive = response in the unintended direction; inactive = score below 0.9.

Key:
[1] = ATG_TAL_CIS: Attagene CIS-FACTORIAL HepG2 Assay for human TAL Basal Promoter (AID 2282966; active = hit-call score of the fitted dose curve at least 0.9, where 1 is the maximum; inactive = score below 0.9;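 also: background control endpoint measuring basal TAL promoter reporter mRNA not a specific factor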); conditions: HepG2 Attagene cis-factorial TAL promoter reporter; actives raise or lower the signal
How it was run: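 After 24 hours of chemical exposure, transfected HepG2 cells yielded RNA that was converted to 6-FAM-labelled, HpaI-digested reporter fragments for capillary electrophoresis. Values derive from bidirectional fitting against DMSO controls.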

[2] = ATG_TGFb_CIS: Attagene CIS-FACTORIAL HepG2 Assay for human Transforming Growth Factor (TGF) (AID 2282967; active = hit-call score of the fitted dose curve at least 0.9, where 1 is the maximum; inactive = score below 0.9); conditions: HepG2 Attagene CIS TGFb reporter, mRNA transcription; actives raise or lower the signal
How it was run: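 Readout: fluorescently labeled reporter cDNA fragments resolved by capillary electrophoresis after RT-PCR. Transfected HepG2 cells dosed for 24 h; endogenous TF activity at TGFB1-linked cis element; gain or loss fitted relative to DMSO.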

[3] = ATG_VDRE_CIS: Attagene CIS-FACTORIAL HepG2 Assay for human Vitamin D Receptor Element (VDRE) (AID 2282968; active = hit-call score of the fitted dose curve at least 0.9, where 1 is the maximum; inactive = score below 0.9); conditions: HepG2 VDRE cis-reporter transcription, actives raise or lower the signal
How it was run: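 Measures endogenous factor activity through cis-element-driven reporter transcripts in transiently transfected HepG2. Cells are treated 24 h; reporter mRNA is quantified by RT-PCR and capillary electrophoresis; fitting is bidirectional.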

[4] = target: Nuclear receptor subfamily 1 group I member 3 (Homo sapiens) (UniProt Q14994); assay: ATG_CAR_TRANS: Attagene TRANS-FACTORIAL HepG2 Assay for human Constitutive Androstane Receptor (CAR) (AID 2282969); conditions: HepG2 Attagene TRANS-FACTORIAL CAR reporter;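 also: activators raise reporter mRNA above DMSO so AC50 marks induction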
Sequence of Nuclear receptor subfamily 1 group I member 3 (Homo sapiens) (Q14994 whole entry, looked up, the tested form may be a part): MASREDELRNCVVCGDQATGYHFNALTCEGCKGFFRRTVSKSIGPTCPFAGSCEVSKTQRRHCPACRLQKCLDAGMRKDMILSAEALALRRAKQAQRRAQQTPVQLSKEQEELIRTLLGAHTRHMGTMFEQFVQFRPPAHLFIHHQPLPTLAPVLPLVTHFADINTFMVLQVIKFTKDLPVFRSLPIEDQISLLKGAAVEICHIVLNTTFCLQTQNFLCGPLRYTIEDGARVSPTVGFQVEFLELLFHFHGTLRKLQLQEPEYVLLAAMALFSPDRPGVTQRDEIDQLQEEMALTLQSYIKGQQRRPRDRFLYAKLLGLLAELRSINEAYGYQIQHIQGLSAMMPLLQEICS
How it was run: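 Signal is reporter mRNA induction relative to DMSO, measured 24 h after dosing by RT-PCR with fluorescent primer extension and capillary electrophoresis. Human HepG2 liver cells carried transiently transfected chimeric NR-Gal4/GAL4-UAS reporter constructs.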

[5] = target: Steroid hormone receptor ERR1 (Homo sapiens) (UniProt P11474); assay: ATG_ERRa_TRANS: Attagene TRANS-FACTORIAL HepG2 Assay for human Estrogen-Related Receptor alpha (ERRa) (AID 2282971); conditions: HepG2 Attagene TRANS reporter, ERRa transactivation
Sequence of Steroid hormone receptor ERR1 (Homo sapiens) (P11474 whole entry, looked up, the tested form may be a part): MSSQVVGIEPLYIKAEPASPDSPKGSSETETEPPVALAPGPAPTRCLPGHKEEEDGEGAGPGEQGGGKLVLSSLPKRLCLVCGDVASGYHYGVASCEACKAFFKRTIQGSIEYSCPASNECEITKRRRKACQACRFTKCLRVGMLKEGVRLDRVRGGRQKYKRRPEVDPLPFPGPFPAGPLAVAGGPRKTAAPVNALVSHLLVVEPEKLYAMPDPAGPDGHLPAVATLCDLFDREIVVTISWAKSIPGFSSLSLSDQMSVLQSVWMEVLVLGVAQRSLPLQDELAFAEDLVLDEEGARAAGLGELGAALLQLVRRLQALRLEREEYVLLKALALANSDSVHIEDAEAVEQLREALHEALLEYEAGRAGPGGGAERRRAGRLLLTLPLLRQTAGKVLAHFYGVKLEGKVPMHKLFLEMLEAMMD
How it was run: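 Reporter transcript induction was quantified by RT-PCR and capillary electrophoresis of FAM-labelled, HpaI-cut products after 24 h treatment of HepG2 cells carrying transiently transfected GAL4-UAS reporter units and an exogenous ERRa-Gal4 fusion; activity scored as increase over DMSO.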

[6] = target: X-box-binding protein 1 (Homo sapiens) (UniProt P17861); assay: ATG_Xbp1_CIS: Attagene CIS-FACTORIAL HepG2 Assay for human X-box Binding Protein 1 (XBP1) (AID 2282972; active = hit-call score of the fitted dose curve at least 0.9, where 1 is the maximum; inactive = score below 0.9); conditions: HepG2 XBP1 cis-element reporter, Attagene multiplex; actives raise or lower the signal
Sequence of X-box-binding protein 1 (Homo sapiens) (P17861 whole entry, looked up): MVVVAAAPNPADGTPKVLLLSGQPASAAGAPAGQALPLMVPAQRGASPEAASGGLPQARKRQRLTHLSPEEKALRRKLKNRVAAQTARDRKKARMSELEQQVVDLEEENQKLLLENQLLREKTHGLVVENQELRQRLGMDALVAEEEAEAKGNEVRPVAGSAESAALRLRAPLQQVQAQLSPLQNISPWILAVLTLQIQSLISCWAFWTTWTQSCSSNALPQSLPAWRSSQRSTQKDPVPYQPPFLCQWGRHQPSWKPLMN
How it was run: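 Human hepatoma HepG2, cis-element reporter system, 24 h treatment; mRNA quantified by RT-PCR/CE fluorescence; fit relative to DMSO.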

[7] = ATG_M_19_TRANS: Attagene TRANS-FACTORIAL HepG2 Assay for M19 Transcription Factor (Internal Marker) (AID 2282974); conditions: HepG2 Attagene TRANS-FACTORIAL M19 internal marker reporter
How it was run: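 HepG2 transiently transfected with GAL4-UAS multiplex reporter constructs, exposed 24 h; reporter RNA quantified by RT-PCR, 6-FAM labeling, HpaI digestion and capillary electrophoresis; internal background marker fitted upward versus DMSO.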

[8] = target: Glucocorticoid receptor (Homo sapiens) (UniProt P04150); assay: ATG_GR_TRANS: Attagene TRANS-FACTORIAL HepG2 Assay for human Glucocorticoid Receptor (GR) (AID 2282978); conditions: HepG2 Attagene TRANS GR reporter, mRNA transcription;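 also: activators score as hits since higher reporter transcript over DMSO is fitted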
How it was run: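 HepG2 cells transiently transfected with GAL4-UAS reporter units and exogenous GR-Gal4 chimera, dosed 24 h. Reporter mRNA by RT-PCR, FAM labeling, HpaI digest and capillary electrophoresis; gain-of-signal fit versus DMSO.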

[9] = target: Bile acid receptor (Homo sapiens) (UniProt Q96RI1); assay: ATG_FXR_TRANS: Attagene TRANS-FACTORIAL HepG2 Assay for Farnesoid X Receptor (FXR) (AID 2282979); conditions: HepG2 Attagene TRANS FXR-GAL4 reporter transcription;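 also: hits raise reporter mRNA above DMSO so AC50 marks FXR activation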
Sequence of Bile acid receptor (Homo sapiens) (Q96RI1 whole entry, looked up, the tested form may be a part): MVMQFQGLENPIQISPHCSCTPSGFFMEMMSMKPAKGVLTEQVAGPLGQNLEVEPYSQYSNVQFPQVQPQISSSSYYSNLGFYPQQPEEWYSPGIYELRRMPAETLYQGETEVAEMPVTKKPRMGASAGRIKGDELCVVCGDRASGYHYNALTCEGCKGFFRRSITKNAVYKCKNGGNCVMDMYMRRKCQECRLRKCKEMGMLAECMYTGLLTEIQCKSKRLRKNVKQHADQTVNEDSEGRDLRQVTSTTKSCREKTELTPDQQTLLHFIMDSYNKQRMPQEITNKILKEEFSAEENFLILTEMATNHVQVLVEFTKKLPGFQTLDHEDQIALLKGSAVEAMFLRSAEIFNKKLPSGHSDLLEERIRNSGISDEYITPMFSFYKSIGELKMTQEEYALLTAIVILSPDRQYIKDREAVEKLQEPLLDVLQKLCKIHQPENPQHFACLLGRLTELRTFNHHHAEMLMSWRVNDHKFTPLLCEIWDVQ
How it was run: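 Transient transfection of HepG2 with multiplexed GAL4-UAS reporter units; exogenous FXR-GAL4 chimera. Dose 24 h → TriZol RNA → oligo(dT) RT → PCR, 6-FAM primer extension, HpaI cut → CE. Gain vs DMSO.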

[10] = target: Oxysterols receptor LXR-alpha (Homo sapiens) (UniProt Q13133); assay: ATG_LXRa_TRANS: Attagene TRANS-FACTORIAL HepG2 Assay for human Liver X Receptor alpha (LXRa) (AID 2282980); conditions: HepG2 Attagene TRANS reporter, LXRa transactivation
Sequence of Oxysterols receptor LXR-alpha (Homo sapiens) (Q13133 whole entry, looked up, the tested form may be a part): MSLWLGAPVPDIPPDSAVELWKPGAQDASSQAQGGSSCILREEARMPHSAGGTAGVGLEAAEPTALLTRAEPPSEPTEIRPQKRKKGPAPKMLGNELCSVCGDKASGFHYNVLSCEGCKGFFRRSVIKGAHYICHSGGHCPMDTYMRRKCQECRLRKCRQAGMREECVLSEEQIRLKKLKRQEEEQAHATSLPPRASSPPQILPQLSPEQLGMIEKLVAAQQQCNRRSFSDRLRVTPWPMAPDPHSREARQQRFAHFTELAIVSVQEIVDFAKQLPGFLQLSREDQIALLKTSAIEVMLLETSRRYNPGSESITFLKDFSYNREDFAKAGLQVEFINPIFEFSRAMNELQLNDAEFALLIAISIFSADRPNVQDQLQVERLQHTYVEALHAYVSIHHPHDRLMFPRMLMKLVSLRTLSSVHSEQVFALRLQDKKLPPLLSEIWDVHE
How it was run: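 Transfect HepG2 with GAL4-UAS multiplex reporter constructs (TRANS format, chimeric receptor-GAL4); treat 24 h; extract RNA, reverse-transcribe, PCR-amplify, FAM-label, HpaI-digest; resolve fragments by capillary electrophoresis. Upward response vs DMSO.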

[11] = target: Hepatocyte nuclear factor 4-alpha (Homo sapiens) (UniProt P41235); assay: ATG_HNF4a_TRANS: Attagene TRANS-FACTORIAL HepG2 Assay for human Hepatocyte Nuclear Factor 4 alpha (HNF4a) (AID 2282982); conditions: HepG2 HNF4a transactivation reporter, mRNA readout
Sequence of Hepatocyte nuclear factor 4-alpha (Homo sapiens) (P41235 whole entry, looked up): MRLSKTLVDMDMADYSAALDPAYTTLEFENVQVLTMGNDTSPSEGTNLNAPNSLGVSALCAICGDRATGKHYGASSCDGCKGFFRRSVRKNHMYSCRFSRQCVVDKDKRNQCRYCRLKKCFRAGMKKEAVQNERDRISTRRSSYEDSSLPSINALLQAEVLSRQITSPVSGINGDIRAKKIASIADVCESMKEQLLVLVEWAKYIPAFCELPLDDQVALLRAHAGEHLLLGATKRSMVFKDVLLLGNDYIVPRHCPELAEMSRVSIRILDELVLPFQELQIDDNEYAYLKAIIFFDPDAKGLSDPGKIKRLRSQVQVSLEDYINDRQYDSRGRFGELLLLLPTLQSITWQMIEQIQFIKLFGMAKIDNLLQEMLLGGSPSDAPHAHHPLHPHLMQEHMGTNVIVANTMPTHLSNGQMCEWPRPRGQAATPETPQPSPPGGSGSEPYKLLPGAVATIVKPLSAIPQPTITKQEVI
How it was run: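 Multiplexed reporter assay: transfected HepG2, 24 h exposure, total RNA → oligo(dT) RT → PCR → 6-FAM extension → HpaI digest → CE fluorescence. DMSO = negative control.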

[12] = ATG_M_06_TRANS: Attagene TRANS-FACTORIAL HepG2 Assay for M06 Transcription Factor (Internal Marker) (AID 2282983); conditions: HepG2 Attagene TRANS M06 internal marker reporter;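 also: reporter transcript level by RT-PCR then capillary electrophoresis fluorescence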
How it was run: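 Background control endpoint: reporter mRNA from transiently transfected HepG2 after 24 h dosing, detected by RT-PCR with capillary electrophoresis fluorescence. Analysed for gain versus DMSO.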

[13] = ATG_M_32_TRANS: Attagene TRANS-FACTORIAL HepG2 Assay for M32 Transcription Factor (Internal Marker) (AID 2282984); conditions: HepG2 Attagene TRANS M32 internal marker reporter;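 also: transcript level of a background control reporter unit measured by RT-PCR and capillary electrophoresis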
How it was run: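 Cell-based TRANS-format assay in HepG2: exogenous chimeric GAL4 reporter units transiently expressed, compounds applied 24 h. Reporter mRNA detected by RT-PCR plus capillary electrophoresis; this readout is an internal background marker.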

[14] = target: Nuclear receptor subfamily 4 group A member 2 (Homo sapiens) (UniProt P43354); assay: ATG_NURR1_TRANS: Attagene TRANS-FACTORIAL HepG2 Assay for human Nuclear Receptor Related Protein 1 (NURR1) (AID 2282985); conditions: HepG2 Attagene TRANS reporter, mRNA readout
Sequence of Nuclear receptor subfamily 4 group A member 2 (Homo sapiens) (P43354 whole entry, looked up, the tested form may be a part): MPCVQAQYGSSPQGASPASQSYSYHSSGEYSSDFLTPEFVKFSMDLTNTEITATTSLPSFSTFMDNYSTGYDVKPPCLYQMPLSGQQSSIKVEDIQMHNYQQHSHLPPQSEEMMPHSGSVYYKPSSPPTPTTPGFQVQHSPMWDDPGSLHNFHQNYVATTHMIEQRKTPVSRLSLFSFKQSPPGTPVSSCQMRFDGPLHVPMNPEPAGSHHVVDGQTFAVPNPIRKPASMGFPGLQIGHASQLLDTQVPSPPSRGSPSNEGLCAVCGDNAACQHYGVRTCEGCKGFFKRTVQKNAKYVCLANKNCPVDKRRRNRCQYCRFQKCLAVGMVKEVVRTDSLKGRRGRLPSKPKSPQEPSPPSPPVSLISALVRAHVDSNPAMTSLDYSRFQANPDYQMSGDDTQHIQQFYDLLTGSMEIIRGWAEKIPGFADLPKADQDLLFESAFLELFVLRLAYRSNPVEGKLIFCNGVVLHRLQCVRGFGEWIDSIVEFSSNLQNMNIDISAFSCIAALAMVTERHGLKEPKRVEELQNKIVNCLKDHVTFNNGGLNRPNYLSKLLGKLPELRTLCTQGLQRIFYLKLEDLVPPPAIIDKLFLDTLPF
How it was run: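 Measures transcriptional activation by an exogenous NR-Gal4 chimera in transfected HepG2 liver cells. After 24 h, reporter RNA is reverse-transcribed, amplified and resolved by capillary electrophoresis; DMSO defines baseline.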

[15] = target: Transcriptional activator Myb (Homo sapiens) (UniProt P10242); assay: ATG_Myb_CIS: Attagene CIS-FACTORIAL HepG2 Assay for human Myeloblastosis (Myb) Proto-Oncogene Transcription Factor (AID 2282986; active = hit-call score of the fitted dose curve at least 0.9, where 1 is the maximum; inactive = score below 0.9); conditions: HepG2 Attagene CIS-FACTORIAL Myb reporter transcription; actives raise or lower the signal
Sequence of Transcriptional activator Myb (Homo sapiens) (P10242 whole entry, looked up): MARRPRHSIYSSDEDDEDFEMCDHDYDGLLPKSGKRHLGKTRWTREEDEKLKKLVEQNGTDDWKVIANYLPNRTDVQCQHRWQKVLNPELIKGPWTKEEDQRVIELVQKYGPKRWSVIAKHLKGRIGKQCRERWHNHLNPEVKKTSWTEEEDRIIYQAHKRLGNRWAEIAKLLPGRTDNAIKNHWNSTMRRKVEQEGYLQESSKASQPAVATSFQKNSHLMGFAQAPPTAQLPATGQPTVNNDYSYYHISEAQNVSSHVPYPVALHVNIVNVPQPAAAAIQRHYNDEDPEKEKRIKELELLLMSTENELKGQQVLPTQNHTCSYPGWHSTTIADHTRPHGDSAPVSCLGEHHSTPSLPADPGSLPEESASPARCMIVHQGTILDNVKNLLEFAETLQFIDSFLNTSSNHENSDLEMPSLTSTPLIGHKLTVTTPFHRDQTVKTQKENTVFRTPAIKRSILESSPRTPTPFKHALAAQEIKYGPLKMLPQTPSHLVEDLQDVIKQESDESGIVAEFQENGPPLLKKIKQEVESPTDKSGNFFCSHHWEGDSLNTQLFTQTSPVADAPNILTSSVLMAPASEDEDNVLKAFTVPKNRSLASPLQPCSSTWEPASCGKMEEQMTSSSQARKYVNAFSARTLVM
How it was run: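 Transiently transfected HepG2 cells carrying a multiplexed cis-promoter reporter set report endogenous Myb activity after 24 h compound exposure. Reporter mRNA is read by RT-PCR with capillary electrophoresis of fluorescent products, fitted bidirectionally against DMSO.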

[16] = target: Nuclear respiratory factor 1 (Homo sapiens) (UniProt Q16656); assay: ATG_NRF1_CIS: Attagene CIS-FACTORIAL HepG2 Assay for human Nuclear Respiratory Factor 1 (NRF1) Orphan Gene (AID 2282987; active = hit-call score of the fitted dose curve at least 0.9, where 1 is the maximum; inactive = score below 0.9); conditions: HepG2 NRF1 cis-element reporter, Attagene multiplex; actives raise or lower the signal
Sequence of Nuclear respiratory factor 1 (Homo sapiens) (Q16656 whole entry, looked up): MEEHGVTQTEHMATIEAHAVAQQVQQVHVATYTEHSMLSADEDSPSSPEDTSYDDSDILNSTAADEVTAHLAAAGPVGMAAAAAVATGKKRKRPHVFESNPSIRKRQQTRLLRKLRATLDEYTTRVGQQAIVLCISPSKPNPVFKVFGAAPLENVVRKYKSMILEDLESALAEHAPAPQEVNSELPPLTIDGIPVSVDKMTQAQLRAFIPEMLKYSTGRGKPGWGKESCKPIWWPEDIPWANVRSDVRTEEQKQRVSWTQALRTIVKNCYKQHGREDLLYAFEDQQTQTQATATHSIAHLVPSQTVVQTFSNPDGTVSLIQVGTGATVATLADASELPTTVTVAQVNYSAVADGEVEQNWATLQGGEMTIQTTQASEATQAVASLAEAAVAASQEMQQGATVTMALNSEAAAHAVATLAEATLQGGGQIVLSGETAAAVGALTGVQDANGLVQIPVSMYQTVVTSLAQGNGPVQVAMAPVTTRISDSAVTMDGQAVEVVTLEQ
How it was run: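 HepG2 cells transiently transfected with multiple cis-regulated reporter units, exposed 24 h. Reporter mRNAs measured by RT-PCR, fluorescent labelling, HpaI digestion and capillary electrophoresis; bidirectional fitting against DMSO.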

[17] = ATG_GAL4_TRANS: Attagene TRANS-FACTORIAL HepG2 Assay for GAL4 (Internal Marker) (AID 2282976); conditions: HepG2 Attagene TRANS GAL4 internal marker reporter
How it was run: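 First, HepG2 cells were transfected with reporter units under GAL4-UAS control. Next, they were treated with chemical for 24 h. Finally, RNA was reverse-transcribed, PCR-amplified, FAM-labelled and resolved by capillary electrophoresis, with induction scored against DMSO.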

[18] = target: Estrogen receptor (Homo sapiens) (UniProt P03372); assay: ATG_ERa_TRANS: Attagene TRANS-FACTORIAL HepG2 Assay for human Estrogen Receptor alpha (ERa) (AID 2282970); conditions: HepG2 Attagene TRANS ERa GAL4 reporter, mRNA
How it was run: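 Liver-derived HepG2 cells expressing chimeric nuclear receptor-Gal4 proteins from transient transfection were exposed for 24 hours. Gain of reporter mRNA signal versus DMSO, read by capillary electrophoresis of FAM-labelled PCR products, was recorded.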

[19] = target: Androgen receptor (Homo sapiens) (UniProt P10275); assay: ATG_AR_TRANS: Attagene TRANS-FACTORIAL HepG2 Assay for human Androgen Receptor (AR) (AID 2282973); conditions: HepG2 Attagene TRANS-FACTORIAL AR reporter transcription
How it was run: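 Steps: transfect HepG2 with multiple GAL4-UAS reporter transcription units (TRANS format, exogenous NR-Gal4 protein); dose 24 h; isolate RNA, reverse-transcribe, PCR-amplify, FAM-label, HpaI-digest; resolve by capillary electrophoresis. Positive direction vs DMSO.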

[20] = target: Estrogen-related receptor gamma (Homo sapiens) (UniProt P62508); assay: ATG_ERRg_TRANS: Attagene TRANS-FACTORIAL HepG2 Assay for human Estrogen-Related Receptor gamma (ERRg) (AID 2282977); conditions: HepG2 Attagene TRANS reporter, ERRg transactivation;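 also: hits increase reporter signal over DMSO so potencies reflect activators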
Sequence of Estrogen-related receptor gamma (Homo sapiens) (P62508 whole entry, looked up, the tested form may be a part): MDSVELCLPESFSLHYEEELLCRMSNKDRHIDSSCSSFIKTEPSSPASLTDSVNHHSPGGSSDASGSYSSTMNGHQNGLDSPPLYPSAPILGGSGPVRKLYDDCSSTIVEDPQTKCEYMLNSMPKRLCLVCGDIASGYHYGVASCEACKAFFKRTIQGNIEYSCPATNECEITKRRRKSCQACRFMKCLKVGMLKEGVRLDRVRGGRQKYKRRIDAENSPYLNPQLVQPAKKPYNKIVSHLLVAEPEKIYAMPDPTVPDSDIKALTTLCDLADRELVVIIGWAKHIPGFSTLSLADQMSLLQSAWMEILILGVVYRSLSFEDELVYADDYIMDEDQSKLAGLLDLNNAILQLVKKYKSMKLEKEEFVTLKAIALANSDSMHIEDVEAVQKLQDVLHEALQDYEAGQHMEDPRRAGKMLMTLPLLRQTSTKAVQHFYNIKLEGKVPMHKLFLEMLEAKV
How it was run: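 Readout: fluorescent reporter-mRNA fragments resolved by capillary electrophoresis after RT-PCR and HpaI cut. Cells: transiently transfected HepG2 carrying GAL4-UAS reporters driven by exogenous NR-Gal4 chimeras, dosed 24 h. Activity fitted upward relative to DMSO baseline.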

Measured: AC50

Nc1ccc([N+](=O)[O-])cc1
not listed: [17] | [18] | [19] | [20]
inactive: all other assays above

c1ccc2c(c1)-c1cccc3cccc-2c13
active: [14] 160 µM
inactive: [1] | [2] | [3] | [4] | [6] | [17] | [12] | [15] | [16]

ClC1=C(Cl)[C@]2(Cl)[C@H]3[C@H]([C@@H]4C=C[C@H]3C4)[C@@]1(Cl)C2(Cl)Cl
inactive: [1] | [2] | [4] | [7] | [11] | [14] | [15] | [16]
active: [3] 11.7 µM | [18] 11.5 µM | [6] 33.4 µM

CCNS(=O)(=O)C(F)(F)C(F)(F)C(F)(F)C(F)(F)C(F)(F)C(F)(F)C(F)(F)C(F)(F)F
inactive: [1] | [3] | [4] | [5] | [19] | [7] | [20] | [9] | [10] | [11] | [12] | [13] | [14] | [15] | [16]
active: [2] 91.1 µM and 44 µM and 40.3 µM | [3] 67.3 µM and 25.7 µM | [6] 73.3 µM and 84.4 µM and 31.5 µM | [10] 42.3 µM and 39.2 µM | [15] 25.8 µM

Nc1ccc(Cc2ccc(N)cc2)cc1
not listed: [5] | [11] | [14] | [17] | [18] | [19] | [20]
inactive: all other assays above

COC(=O)Nc1nc2ccccc2[nH]1
not listed: [5] | [8] | [9] | [10] | [17] | [18] | [19] | [20]
inactive: all other assays above

O=[N+]([O-])C(Br)(CO)CO
active: [2] 23.4 µM | [3] 127 µM | [6] 145 µM | [16] 162 µM
not listed: [5] | [7] | [8] | [14] | [17] | [20]
inactive: all other assays above

CCCCC(CC)COC(=O)c1ccc(C(=O)OCC(CC)CCCC)c(C(=O)OCC(CC)CCCC)c1 (stereo not drawn)
not listed: [5] | [8] | [9] | [10] | [11] | [13] | [18] | [20]
inactive: all other assays above
